Assay outcomes deposited in PubChem BioAssay by National Center for Advancing Translational Sciences (NCATS).
p53 reactivator: mutant p53 re-activation in reporter cells. 320,000 tested, 0.063% active. H1299 p53-A138V BP100-luciferase reporter, luminescence, 24 h. Potency, µM (titrated, usually from 92.2 µM), for the others: at the highest dose activity change, positive = activation, actives largely listed as activators; further: % of control where 0% means no effect; nearly all actives have a fitted effect of over 45% in size
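p53-null H1299 cells stably carrying temperature-sensitive p53-A138V and a BP100-luciferase reporter were pinned with compounds (4-point, 1:5 series) and held 24 hrs at 37 deg C. Luminescence was read 10 min after detection reagent.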
ELG1 genotoxic: genotoxicity induction in ELG1-luciferase HEK293T cells. AID 504466. 330,000 tested, 1.3% active. HEK293T ELG1-luciferase reporter, luminescence, 16 h. Potency, µM (doses to about 46 µM), inactives show at the highest dose activity change, positive = activation, usual class: activators; further: % of control where 0% means no effect; nearly all actives have a fitted effect of over 60% in size
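Screening used a luciferase reporter fused to human ELG1 in HEK293T cells. Luminescence was read on a CCD plate imager after 16 hr exposure and 30 min ONE-Glo incubation.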
NPC1 prom act: activates the NPC1 promoter; Huh7 NPC1 promoter luciferase reporter, 24 h; Potency, µM (series often up to 9.22 µM), for inactives: at the highest dose activation, usual class: activators; 320,000 tested, 2.4% active; AID 485313; further: % of control where 0% means no effect; nearly all actives have a fitted effect of over 60% in size
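Stable NPC1-promoter luciferase Huh7 line; cpd (DMSO) 24 h, 37 °C, 5% CO2; Amplite luciferase reagent 10 min RT; luminescence readout. qHTS format.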
Rab9 promoter act: activates the Rab9 promoter; Potency, µM (series often up to 9.22 µM), for inactives: at the top dose activation, negative = inhibition, usual class: activators; AID 485297; Huh7 Rab9 promoter-luciferase reporter, luminescence, 24 h; 320,000 tested, 2.8% active; further: % of control where 0% means no effect; nearly all actives have a fitted effect of over 60% in size
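Promoter activation is measured as luciferase luminescence in Huh7 cells stably transfected with a Rab9 promoter–luciferase construct, following 24 h compound exposure at 37 °C and 10 min reagent incubation at ambient temperature.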
SMN2 splice enh: SMN2 splice variant enhancement. HEK293 SMN2-luciferase splicing reporter, luminescence, 30-36 h. 210,000 tested, 2.8% active. Potency, µM (series often up to 46.1 µM), inactives show top-dose activity change, positive = activation, hits mostly activators; further: % of control where 0% means no effect; nearly all actives have a fitted effect of over 55% in size
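qHTS luciferase splicing reporter: luminescence rises when SMN2 exon 7 is included in transfected HEK293 cells. Compound exposure lasted 30-36 h at 37C, with 4.5 mM final sodium butyrate as control, followed by a ONE-Glo read.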
FLuc modulator: inhibits or activates purified firefly luciferase, miR-21 counter-screen; purified FLuc, Km substrates, luminescence inhibition; Potency, µM (highest dose often 57.5 µM), for the others: top-dose activity change, negative = inhibition, most hits filed as inhibitors; 360,000 tested, 6.9% active;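 further: plate controls were vehicle for no effect and reference inhibitor for full effect; nearly all actives have a fitted effect of over 55% in size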
Target sequence (P08659 whole entry, looked up): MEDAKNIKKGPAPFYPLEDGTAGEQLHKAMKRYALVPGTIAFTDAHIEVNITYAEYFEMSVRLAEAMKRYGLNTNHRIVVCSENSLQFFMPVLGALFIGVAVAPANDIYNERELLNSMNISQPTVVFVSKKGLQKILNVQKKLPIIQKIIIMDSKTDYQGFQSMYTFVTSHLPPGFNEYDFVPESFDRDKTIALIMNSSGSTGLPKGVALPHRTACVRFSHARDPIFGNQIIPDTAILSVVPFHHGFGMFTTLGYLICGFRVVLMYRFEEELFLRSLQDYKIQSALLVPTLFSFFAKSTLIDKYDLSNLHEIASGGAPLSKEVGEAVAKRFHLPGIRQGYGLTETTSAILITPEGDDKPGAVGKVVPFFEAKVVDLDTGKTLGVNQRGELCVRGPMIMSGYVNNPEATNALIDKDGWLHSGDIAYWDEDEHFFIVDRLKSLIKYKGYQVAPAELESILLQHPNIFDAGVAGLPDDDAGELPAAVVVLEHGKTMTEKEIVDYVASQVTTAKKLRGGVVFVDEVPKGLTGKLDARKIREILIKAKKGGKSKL
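Purified P. pyralis luciferase, 10 nM final, with Km-level 10 uM D-luciferin and 10 uM ATP in 50 mM Tris acetate pH 7.5, 10 mM Mg acetate, 0.01% Tween-20, 0.05% BSA; 6-point qHTS titration about 60 µM downward; luminescence read.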
Numbers without * were called inactive; ? = inconclusive; . = no result given; [ ] = remark or other dose. The list is not random: actives were taken first. Their share in the collection is about 7.3%. The call rests on the fitted dose curve; in most records, active means well fitted curve in the direction sought with a large enough effect; inconclusive means small, poorly fitted or top-dose-only effect, or another doubt; inactive means no such curve, though single readings can be large; an effect the other way counts as inactive or inconclusive. Potency means the concentration at half of the fitted maximal effect.

SMILES	p53 reactivator	ELG1 genotoxic	NPC1 prom act	Rab9 promoter act	SMN2 splice enh	FLuc modulator
CCCCc1nc2cc(C(=O)N3CCCCC3CC(=O)OCC)ccc2o1 (centres undefined)	16%	-1%	23%	?	.	3%
COc1ccc2nc(C)cc(N/N=C/c3ccccc3)c2c1	-6%	4%	-2%	-5%	.	9.5µM*
Oc1nc(Nc2ccc(F)cc2)sc1/C=C1\C=Nc2ccccc21	5%	-1%	14%	17%	.	?
Cc1ccc(NC(=O)c2cc3ccccc3oc2=O)cc1S(=O)(=O)N(C)C	-5%	10%	-28%	-34%	.	0.076µM*
CN(c1nnc(NC(=O)Nc2ccccc2C(F)(F)F)s1)C1CCCCC1	.	.	.	.	.	-5%
COc1ccc(C(=S)Nc2ccc(C)cc2)cc1	22%	29%	2µM*	2.8µM*	18µM*	2.4µM*
N#Cc1ccsc1NC(=O)COC(=O)c1ccc(NC(N)=O)cc1	-3%	21µM*	1.1µM*	?	13µM*	5.4µM*
Fc1ccccc1-n1ncc2c1ncn1nc(-c3ccccc3Cl)nc21	.	.	.	.	5%	0.95µM*
Nc1cccc(-c2nc3ccc(N)cc3s2)c1	-2%	?	?	?	13µM*	0.27µM*
COc1ccc(N=Cc2c(O)ccc3ccccc23)cc1	4%	-10%	-2%	-3%	.	13µM*
CN(C)c1ccc(/C=N/N=C2/SC(CC(=O)O)C(=O)N2c2ccc(O)cc2)cc1 (centres undefined)	5%	0%	-1%	26%	-7%	?
COc1ccc(C(=O)Nc2nc3ccccc3[nH]2)cc1	-6%	?	0.11µM*	?	.	0.19µM*
CCOC(=O)CNc1c(-c2ccc(O)cc2)nc2ccccn12	?	4%	3%	24%	-1%	?
Cc1cc(Cl)ccc1OCC(=O)Nc1ccccc1CO	8%	?	23%	15%	25%	21µM*
CCOc1cccc2sc(NC(=O)c3ccc(S(=O)(=O)N4CCc5ccccc54)cc3)nc12	.	.	.	.	.	-10%
Cn1c(-c2ccccc2)cc(=O)c2ccccc21	-5%	2%	1%	0%	8%	-19%
Cc1cc(NC(=O)C(C)C)n(-c2nc3ccccc3s2)n1	16%	7%	21%	?	-6%	?
Cc1cc(/C=C2/C(=N)N3C(=NC2=O)SN=C3S(C)(=O)=O)c(C)n1-c1ccccc1F	?	-3%	3.2µM*	3.2µM*	13µM*	0.3µM*
Cc1cc(O)c(-c2n[nH]c3c2C(c2cccc(O)c2)N(Cc2cccnc2)C3=O)cc1Cl (centres undefined)	-5%	3%	-4%	2%	20µM*	8%
COc1cc(OC)c(OC)cc1CN1CCc2nc(N3CCN(c4ccccc4F)CC3)ncc2C1	.	.	.	.	.	-7%
Cc1nc2cc(NC(=O)Nc3cccc([N+](=O)[O-])c3)ccc2n1C	0%	?	0.35µM*	0.71µM*	.	1.9µM*
Cc1[nH]c2ccccc2c1/C=N/Nc1nc(Nc2ccccc2)nc(N2CCOCC2)n1	2%	-10%	13%	0%	-8%	4.8µM*
Nc1ccc2nc(-c3ccc(O)cc3)sc2c1	.	.	.	.	1.4µM*	0.3µM*
C=CCn1c(-c2ccccc2)nc2nc3ccccc3nc21	21%	-5%	12%	4%	4%	17µM*
CCc1ccccc1NC(=O)c1sc2nc3n(c(=O)c2c1C)CCC3	.	.	.	.	.	5%
SMILES	p53 reactivator	ELG1 genotoxic	NPC1 prom act	Rab9 promoter act	SMN2 splice enh	FLuc modulator
CN(C)c1ccc(N=Nc2ccccc2C(=O)OCC(=O)N2CCCC2)cc1	?	9%	15%	0%	?	2.1µM*
c1ccc(-c2ccc(-n3ccnc3)cc2)cc1	?	?	25%	12%	.	24µM*
COc1cccc(-c2nnc(SCC(=O)N3CCCCC3)o2)c1	.	.	.	.	25%	?
COc1ccc(Br)cc1CNC(=O)C(C)n1nc(C)n2c(cc3occc32)c1=O (centres undefined)	.	.	.	.	10%	-13%
COc1cc(C2=N/C(=C\c3ccccc3)C(=O)O2)cc(OC)c1OC	.	.	.	.	-2%	.
Cc1ccc(C(=O)O/N=C/c2c(N3CCOCC3)n(C)c3ccccc23)cc1	0%	-13%	-17%	-39%	-47%	6µM*
Cc1cccc(C)c1NC(=O)c1ccc2nc(CCc3ccccc3)oc2c1	.	.	.	.	.	-16%
O=C(NC(=O)c1ccccc1O)c1ccc2c(c1)CCO2	-1%	?	1.4µM*	?	.	1.2µM*
CCN(CC)c1ccc(C(=O)OCC(=O)Nc2ncccn2)cc1	-1%	-2%	.	.	.	.
Clc1ccc(OCCn2cnc3ccccc32)cc1	5%	-10%	6%	7%	-33%	3%[2.3 µM]
CCOc1ccc(NC(=O)CCC(=O)Nc2nnc(CC)s2)cc1	8%	16%	19%	-1%	.	-1%
COC(=O)CC1(c2ccc(OC)cc2)C(=O)c2ccccc2C1=O	0%	-1%	-3%	1%	.	0%
COC(=O)c1ccc(C(NC(=O)OCc2ccccc2)/C(C)=C/[C@@H](C)C(=O)NCc2nc3ccccc3s2)cc1 (some centres undefined)	.	.	.	.	-3%	.
Cc1cccn2c(Nc3ccccc3)c(-c3ccc(N4CCOCC4)cc3)nc12	.	.	.	.	15%	?
COc1ccc(-c2nc3ccccc3s2)cc1NC(=O)c1cccc([N+](=O)[O-])c1C	.	.	.	.	11µM*	3.4µM*
Cc1ccc(CSc2ncnc3c2cnn3Cc2ccccc2)cc1	2%	-1%	-1%	-2%	-16%	1%
Cn1c(-c2ccc(N)cc2)nc2ccccc21	?	?	?	4µM*	.	19µM*
O=C(c1ccc([N+](=O)[O-])cc1)N1c2ncnn2C2(CCCCC2)[C@@H]2CCCC[C@@H]21	.	.	.	.	.	2%
COc1cccc(NC(=O)c2csc3c2CCCC3)c1	6%	?	?	?	14µM*	9.5µM*
C=CCn1c(-c2ccc(C)cc2)nc2ccccc21	7%	?	11%	18%	-22%	11µM*
Nc1ccc2c(c1Cl)C(=O)c1ccc(N)c(Cl)c1C2=O	?	?	?	2.2µM*	.	12µM*
COc1ccc(N2C(S)=C(C#N)C(=O)NC23CCCCC3)cc1	5%	0%	1%	1%	.	27µM*
Cc1ccc(OCCSc2nnc(NC(=O)c3ccco3)s2)cc1	8%	3%	-1%	-1%	4%	3%
O=c1nc(-c2ccccc2)c2cc(Br)ccc2[nH]1	-4%	0%	-2%	2%	.	0%
O=C(COC(=O)c1ccc(Cl)cc1O)NCCN1C(=O)CSC1=O	-2%	-2%	0%	1%	.	-2%
COc1ccc(NC(=O)c2cccc(-c3ccc(O)cc3)c2)cn1	16%	-1%	8%	7%	.	?
CCC(=O)Nc1ccc2c(c1)ncn2-c1ccccc1	?	?	?	?	?	15µM*
